# Measurements from publication PMC7862700, “An all-to-all approach to the identification of sequence-specific readers for epigenetic DNA modifications on cytosine”.
# Assays:
# Experiment in all cases: DAPPL (digital affinity profiling via proximity ligation, sequencing); 10 mM Tris-HCl pH 7.5, 50 mM NaCl, 1 mM DTT, 4% glycerol, room temperature, 30 min; GST-TFs on glutathione beads, 16-mer random dsDNA library, 0.1% formaldehyde crosslink after washing; high values mean tight binding
# FLI1 = target: T1, FLI1 (Homo sapiens, UniProt Q01543 1-452); conditions: protein: recombinant; tags: N-terminal GST; dsDNA, one strand shown
# T1 sequence: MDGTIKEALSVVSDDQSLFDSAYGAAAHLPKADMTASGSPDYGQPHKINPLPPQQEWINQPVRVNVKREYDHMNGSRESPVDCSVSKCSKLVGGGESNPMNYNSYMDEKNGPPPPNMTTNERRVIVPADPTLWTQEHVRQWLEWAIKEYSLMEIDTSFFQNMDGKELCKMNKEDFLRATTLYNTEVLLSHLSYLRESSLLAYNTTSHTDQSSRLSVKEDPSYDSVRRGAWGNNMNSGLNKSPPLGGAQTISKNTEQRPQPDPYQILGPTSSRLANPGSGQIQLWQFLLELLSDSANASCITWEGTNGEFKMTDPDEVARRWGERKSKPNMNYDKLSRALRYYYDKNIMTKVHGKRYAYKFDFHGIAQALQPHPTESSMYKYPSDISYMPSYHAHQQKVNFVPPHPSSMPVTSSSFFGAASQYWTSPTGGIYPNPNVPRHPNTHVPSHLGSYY
# How it was run: (§1)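 After expression in yeast as GST fusions, human transcription factors were bound to glutathione beads, DNA-barcoded and mixed with a tag-only sample. The pools were incubated with 200 nmole of a 16-mer random double-stranded DNA library in Tris/NaCl/DTT/glycerol buffer (30 min, room temperature), washed and crosslinked with 0.1% formaldehyde. Proximity ligation with BsaI/T4 ligase ran for 1 h at 37 °C, before PCR amplification and sequencing on an Illumina NextSeq500. Binding signal is a hexamer's read frequency for a factor divided by its frequency for the tag-only sample.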
# ELK1 = target: T2, ELK1 (Homo sapiens, UniProt P19419 1-428); conditions: protein: recombinant; tags: N-terminal GST; dsDNA, one strand shown
# T2 sequence: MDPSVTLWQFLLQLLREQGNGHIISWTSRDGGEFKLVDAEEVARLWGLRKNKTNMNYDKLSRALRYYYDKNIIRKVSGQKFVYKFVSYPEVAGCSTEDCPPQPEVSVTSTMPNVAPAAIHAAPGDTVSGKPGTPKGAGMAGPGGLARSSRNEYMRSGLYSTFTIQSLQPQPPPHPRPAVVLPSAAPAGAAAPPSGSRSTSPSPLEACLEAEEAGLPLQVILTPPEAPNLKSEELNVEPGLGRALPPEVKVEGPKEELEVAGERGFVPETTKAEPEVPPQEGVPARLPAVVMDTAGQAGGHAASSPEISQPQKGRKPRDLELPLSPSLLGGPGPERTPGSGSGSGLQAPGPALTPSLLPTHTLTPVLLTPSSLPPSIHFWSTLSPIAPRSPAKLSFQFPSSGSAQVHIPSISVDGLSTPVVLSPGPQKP
# How it was run: as §1
# GABPA = target: T3, GABPA (Homo sapiens, UniProt Q06546 1-454); conditions: protein: recombinant; tags: N-terminal GST; dsDNA, one strand shown
# T3 sequence: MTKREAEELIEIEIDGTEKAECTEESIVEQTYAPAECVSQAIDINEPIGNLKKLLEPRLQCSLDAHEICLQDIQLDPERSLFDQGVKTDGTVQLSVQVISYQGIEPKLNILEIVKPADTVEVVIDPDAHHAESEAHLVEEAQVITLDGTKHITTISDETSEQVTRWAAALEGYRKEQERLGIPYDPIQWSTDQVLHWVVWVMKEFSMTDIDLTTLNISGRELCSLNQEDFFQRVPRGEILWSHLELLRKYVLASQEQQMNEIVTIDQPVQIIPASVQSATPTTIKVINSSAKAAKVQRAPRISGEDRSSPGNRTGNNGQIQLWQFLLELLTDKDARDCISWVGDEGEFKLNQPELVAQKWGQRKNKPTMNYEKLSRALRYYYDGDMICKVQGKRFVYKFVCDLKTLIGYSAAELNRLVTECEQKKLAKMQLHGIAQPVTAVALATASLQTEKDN
# How it was run: as §1
# ERG = target: T4, ERG (Homo sapiens, UniProt P11308 1-479); conditions: protein: recombinant; tags: N-terminal GST; dsDNA, one strand shown
# T4 sequence: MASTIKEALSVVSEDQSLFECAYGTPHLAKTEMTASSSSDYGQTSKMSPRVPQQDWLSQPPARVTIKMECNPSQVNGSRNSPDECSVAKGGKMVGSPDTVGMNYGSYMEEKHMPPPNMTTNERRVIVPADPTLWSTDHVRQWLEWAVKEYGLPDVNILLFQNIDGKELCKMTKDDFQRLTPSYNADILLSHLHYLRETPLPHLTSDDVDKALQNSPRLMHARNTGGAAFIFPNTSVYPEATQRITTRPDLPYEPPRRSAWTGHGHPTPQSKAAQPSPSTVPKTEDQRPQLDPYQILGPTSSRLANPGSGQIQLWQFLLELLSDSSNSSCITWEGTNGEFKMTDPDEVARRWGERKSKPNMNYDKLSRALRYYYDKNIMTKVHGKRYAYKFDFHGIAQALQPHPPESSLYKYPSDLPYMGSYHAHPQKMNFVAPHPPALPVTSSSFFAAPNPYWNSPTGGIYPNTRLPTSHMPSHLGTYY
# How it was run: as §1
# ELF1 = ELF1 (Homo sapiens, UniProt P32519 1-619); conditions: protein: recombinant; tags: N-terminal GST; dsDNA, one strand shown
# How it was run: as §1
# EHF = target: T5, EHF (Homo sapiens, UniProt Q9NZC4 1-300); conditions: protein: recombinant; tags: N-terminal GST; dsDNA, one strand shown
# T5 sequence: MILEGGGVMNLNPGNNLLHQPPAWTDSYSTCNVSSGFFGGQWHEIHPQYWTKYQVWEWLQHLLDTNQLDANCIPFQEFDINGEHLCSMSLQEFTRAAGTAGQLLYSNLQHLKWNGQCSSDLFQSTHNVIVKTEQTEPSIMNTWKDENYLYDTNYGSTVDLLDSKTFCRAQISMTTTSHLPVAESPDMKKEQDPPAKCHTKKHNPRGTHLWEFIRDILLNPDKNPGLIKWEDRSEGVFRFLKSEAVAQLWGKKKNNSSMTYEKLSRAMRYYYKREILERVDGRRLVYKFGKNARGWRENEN
# How it was run: as §1
# SPI1 = SPI1 (Homo sapiens, UniProt P17947 1-270); conditions: protein: recombinant; tags: N-terminal GST; dsDNA, one strand shown
# How it was run: as §1
# SPIB = SPIB (Homo sapiens, UniProt Q01892 1-262); conditions: protein: recombinant; tags: N-terminal GST; dsDNA, one strand shown
# How it was run: as §1
# ELK3 = target: T6, ELK3 (Homo sapiens, UniProt P41970 1-407); conditions: protein: recombinant; tags: N-terminal GST; dsDNA, one strand shown
# T6 sequence: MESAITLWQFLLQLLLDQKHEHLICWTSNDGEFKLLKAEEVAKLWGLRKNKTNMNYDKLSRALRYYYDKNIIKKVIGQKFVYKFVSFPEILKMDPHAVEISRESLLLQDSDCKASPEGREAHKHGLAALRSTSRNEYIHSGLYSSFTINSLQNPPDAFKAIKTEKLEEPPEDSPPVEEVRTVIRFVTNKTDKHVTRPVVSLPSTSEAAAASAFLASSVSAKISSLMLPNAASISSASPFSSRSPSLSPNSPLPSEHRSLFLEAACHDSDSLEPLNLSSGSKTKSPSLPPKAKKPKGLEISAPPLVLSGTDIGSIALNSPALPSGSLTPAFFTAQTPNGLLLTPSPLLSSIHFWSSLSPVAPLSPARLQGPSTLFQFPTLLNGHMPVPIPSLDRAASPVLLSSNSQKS
# How it was run: as §1
# FEV = target: T7, FEV (Homo sapiens, UniProt Q99581 1-238); conditions: protein: recombinant; tags: N-terminal GST; dsDNA, one strand shown
# T7 sequence: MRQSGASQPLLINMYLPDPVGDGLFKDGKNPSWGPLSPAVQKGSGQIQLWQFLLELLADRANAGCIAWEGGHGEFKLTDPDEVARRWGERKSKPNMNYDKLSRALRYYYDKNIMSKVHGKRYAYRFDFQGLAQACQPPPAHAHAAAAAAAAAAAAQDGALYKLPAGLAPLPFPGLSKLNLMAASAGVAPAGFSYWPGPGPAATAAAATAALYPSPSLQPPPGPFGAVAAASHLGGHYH
# How it was run: as §1
# ETV5 = ETV5 (Homo sapiens, UniProt P41161 1-510); conditions: protein: recombinant; tags: N-terminal GST; dsDNA, one strand shown
# How it was run: as §1
# HSF1 = HSF1 (Homo sapiens, UniProt Q00613 1-529); conditions: protein: recombinant; tags: N-terminal GST; chain copies: 3; dsDNA, one strand shown
# How it was run: as §1
# SPIC = target: T8, SPIC (Homo sapiens, UniProt Q8N5J4 1-248); conditions: protein: recombinant; tags: N-terminal GST; dsDNA, one strand shown
# T8 sequence: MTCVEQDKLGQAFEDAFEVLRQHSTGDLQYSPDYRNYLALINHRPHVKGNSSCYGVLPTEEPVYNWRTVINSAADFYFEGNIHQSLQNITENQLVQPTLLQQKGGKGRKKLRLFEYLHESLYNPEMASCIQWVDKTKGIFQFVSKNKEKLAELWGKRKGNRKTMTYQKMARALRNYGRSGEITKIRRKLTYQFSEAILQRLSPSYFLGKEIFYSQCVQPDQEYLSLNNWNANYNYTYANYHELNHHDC
# How it was run: as §1
# ELF4 = ELF4 (Homo sapiens, UniProt Q99607 1-663); conditions: protein: recombinant; tags: N-terminal GST; dsDNA, one strand shown
# How it was run: as §1
# ELK4 = target: T9, ELK4 (Homo sapiens, UniProt P28324-2 1-405); conditions: protein: recombinant; tags: N-terminal GST; dsDNA, one strand shown
# T9 sequence: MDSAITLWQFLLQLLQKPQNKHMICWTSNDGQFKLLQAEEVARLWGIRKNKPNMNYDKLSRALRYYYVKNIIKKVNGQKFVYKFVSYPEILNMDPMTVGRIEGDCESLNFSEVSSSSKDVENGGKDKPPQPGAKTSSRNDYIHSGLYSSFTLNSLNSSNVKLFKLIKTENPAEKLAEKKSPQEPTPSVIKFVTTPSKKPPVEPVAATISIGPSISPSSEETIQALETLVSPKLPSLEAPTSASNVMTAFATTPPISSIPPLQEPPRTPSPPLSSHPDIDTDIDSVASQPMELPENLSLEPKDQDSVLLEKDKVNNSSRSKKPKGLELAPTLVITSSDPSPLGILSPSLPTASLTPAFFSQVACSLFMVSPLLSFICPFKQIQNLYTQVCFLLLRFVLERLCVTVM
# How it was run: as §1
# ETV2 = target: T10, ETV2 (Homo sapiens, UniProt O00321 1-342); conditions: protein: recombinant; tags: N-terminal GST; dsDNA, one strand shown
# T10 sequence: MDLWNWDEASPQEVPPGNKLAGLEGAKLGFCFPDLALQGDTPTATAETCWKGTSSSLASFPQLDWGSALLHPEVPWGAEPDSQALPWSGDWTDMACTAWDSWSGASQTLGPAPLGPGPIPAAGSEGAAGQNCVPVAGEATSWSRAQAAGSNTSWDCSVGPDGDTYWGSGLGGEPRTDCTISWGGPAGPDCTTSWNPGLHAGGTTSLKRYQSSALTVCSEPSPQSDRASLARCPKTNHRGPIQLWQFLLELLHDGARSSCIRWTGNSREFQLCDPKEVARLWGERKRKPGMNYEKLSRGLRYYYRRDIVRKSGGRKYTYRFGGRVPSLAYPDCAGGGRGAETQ
# How it was run: as §1
# ELF3 = target: T11, ELF3 (Homo sapiens, UniProt P78545 1-371); conditions: protein: recombinant; tags: N-terminal GST; dsDNA, one strand shown
# T11 sequence: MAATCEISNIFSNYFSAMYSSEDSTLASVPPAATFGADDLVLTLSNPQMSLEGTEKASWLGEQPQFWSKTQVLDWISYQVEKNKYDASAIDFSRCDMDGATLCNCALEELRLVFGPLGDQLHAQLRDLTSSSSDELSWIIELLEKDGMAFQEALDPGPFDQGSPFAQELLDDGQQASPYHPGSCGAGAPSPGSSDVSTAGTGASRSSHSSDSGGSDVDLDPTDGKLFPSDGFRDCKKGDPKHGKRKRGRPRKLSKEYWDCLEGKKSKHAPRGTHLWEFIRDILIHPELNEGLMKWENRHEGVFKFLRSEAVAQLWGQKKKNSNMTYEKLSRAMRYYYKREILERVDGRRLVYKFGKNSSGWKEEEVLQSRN
# How it was run: as §1
# CRX = CRX (Homo sapiens, UniProt O43186 1-299); conditions: protein: recombinant; tags: N-terminal GST; dsDNA, one strand shown
# How it was run: as §1
# ETV1 = ETV1 (Homo sapiens, UniProt P50549 1-477); conditions: protein: recombinant; tags: N-terminal GST; dsDNA, one strand shown
# How it was run: as §1
# ELF1, sequence (P32519 whole entry): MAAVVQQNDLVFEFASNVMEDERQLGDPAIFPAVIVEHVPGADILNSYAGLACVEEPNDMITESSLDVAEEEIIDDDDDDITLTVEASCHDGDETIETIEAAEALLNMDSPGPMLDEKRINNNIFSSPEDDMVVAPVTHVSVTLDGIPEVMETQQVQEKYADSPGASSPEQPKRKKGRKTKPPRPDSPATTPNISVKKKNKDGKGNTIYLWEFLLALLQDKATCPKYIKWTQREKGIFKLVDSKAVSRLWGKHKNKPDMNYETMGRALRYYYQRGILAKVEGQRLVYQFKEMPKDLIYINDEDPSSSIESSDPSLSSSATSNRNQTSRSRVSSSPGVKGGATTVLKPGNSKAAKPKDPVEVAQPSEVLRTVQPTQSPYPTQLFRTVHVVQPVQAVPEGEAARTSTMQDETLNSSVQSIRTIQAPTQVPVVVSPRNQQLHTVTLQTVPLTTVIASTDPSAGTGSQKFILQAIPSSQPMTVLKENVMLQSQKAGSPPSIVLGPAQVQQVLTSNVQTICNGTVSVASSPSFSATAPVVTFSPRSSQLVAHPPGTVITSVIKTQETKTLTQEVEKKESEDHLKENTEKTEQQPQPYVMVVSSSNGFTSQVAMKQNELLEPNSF
# ETV5, sequence (P41161 whole entry): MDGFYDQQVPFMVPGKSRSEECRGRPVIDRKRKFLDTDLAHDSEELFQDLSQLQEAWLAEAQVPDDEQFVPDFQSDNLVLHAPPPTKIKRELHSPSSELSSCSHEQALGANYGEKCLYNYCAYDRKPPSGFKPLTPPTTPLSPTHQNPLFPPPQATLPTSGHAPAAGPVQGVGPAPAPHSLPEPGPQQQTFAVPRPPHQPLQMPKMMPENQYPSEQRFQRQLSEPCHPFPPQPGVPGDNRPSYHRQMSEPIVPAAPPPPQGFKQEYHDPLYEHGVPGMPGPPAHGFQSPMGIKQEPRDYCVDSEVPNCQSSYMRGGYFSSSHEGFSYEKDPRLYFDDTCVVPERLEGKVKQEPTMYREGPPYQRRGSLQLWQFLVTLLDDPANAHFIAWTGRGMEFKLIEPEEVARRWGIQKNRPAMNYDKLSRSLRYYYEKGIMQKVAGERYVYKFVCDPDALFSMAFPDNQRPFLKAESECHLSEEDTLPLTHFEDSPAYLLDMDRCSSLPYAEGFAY
# CRX, sequence (O43186 whole entry): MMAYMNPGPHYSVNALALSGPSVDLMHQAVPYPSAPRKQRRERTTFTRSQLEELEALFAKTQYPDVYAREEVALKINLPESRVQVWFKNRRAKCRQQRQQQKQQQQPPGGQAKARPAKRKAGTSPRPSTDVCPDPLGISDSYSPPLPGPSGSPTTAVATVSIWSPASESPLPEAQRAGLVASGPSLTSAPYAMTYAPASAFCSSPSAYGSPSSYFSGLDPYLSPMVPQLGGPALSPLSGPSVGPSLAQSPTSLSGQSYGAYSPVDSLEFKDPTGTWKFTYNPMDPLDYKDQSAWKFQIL
# HSF1, sequence (Q00613 whole entry): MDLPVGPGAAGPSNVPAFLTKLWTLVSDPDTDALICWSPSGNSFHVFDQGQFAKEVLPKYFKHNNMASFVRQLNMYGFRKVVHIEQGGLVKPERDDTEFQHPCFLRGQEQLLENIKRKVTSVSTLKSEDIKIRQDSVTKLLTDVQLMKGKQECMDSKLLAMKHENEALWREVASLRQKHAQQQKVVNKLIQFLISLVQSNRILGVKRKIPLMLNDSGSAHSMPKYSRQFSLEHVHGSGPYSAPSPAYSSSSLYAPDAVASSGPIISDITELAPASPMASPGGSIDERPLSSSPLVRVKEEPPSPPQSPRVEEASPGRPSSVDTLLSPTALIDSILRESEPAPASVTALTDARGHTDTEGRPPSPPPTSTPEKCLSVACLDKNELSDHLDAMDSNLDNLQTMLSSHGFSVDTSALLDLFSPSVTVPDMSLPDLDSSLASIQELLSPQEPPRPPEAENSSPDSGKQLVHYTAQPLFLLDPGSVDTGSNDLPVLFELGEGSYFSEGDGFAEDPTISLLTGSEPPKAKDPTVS
# ELF4, sequence (Q99607 whole entry): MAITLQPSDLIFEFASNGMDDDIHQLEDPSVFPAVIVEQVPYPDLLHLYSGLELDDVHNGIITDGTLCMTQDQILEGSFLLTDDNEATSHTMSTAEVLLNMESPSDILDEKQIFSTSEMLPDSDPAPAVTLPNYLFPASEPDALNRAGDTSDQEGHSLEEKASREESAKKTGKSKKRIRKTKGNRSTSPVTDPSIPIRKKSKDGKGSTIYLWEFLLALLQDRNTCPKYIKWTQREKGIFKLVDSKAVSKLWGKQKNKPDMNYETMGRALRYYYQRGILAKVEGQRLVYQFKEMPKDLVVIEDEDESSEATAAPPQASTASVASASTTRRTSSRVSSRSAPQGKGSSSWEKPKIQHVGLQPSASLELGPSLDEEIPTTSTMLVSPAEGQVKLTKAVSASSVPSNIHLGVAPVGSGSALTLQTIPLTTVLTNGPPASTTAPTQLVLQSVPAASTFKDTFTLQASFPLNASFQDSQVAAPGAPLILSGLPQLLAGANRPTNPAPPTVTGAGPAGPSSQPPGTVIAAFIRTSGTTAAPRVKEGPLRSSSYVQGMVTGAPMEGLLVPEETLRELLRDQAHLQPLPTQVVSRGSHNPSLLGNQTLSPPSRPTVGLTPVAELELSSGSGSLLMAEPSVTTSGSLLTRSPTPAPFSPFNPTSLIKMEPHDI
# SPIB, sequence (Q01892 whole entry): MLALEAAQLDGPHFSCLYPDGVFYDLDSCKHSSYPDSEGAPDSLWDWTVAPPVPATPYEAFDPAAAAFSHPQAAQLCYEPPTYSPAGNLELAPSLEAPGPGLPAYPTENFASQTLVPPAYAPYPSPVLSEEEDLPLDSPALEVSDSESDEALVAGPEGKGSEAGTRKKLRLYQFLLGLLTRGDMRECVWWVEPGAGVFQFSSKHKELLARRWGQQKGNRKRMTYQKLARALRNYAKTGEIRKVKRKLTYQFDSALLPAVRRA
# ETV1, sequence (P50549 whole entry): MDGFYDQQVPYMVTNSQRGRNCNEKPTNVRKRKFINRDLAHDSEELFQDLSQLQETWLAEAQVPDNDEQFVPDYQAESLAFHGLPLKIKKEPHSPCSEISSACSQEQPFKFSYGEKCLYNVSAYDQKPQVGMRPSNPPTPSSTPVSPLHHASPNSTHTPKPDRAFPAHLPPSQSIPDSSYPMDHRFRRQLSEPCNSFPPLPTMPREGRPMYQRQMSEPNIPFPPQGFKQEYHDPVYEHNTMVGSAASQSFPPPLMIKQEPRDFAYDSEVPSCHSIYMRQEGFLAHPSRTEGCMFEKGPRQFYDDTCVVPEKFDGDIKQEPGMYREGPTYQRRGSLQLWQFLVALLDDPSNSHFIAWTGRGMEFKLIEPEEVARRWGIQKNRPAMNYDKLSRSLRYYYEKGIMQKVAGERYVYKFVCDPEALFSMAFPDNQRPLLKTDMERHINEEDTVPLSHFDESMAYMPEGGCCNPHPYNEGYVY
sequence,measurement,setting,value
GTAAAA,binding signal,FLI1,"1.05 fold enrichment (6-mer frequency, TF over GST control)"
same,binding signal,ELK1,"1 fold enrichment (6-mer frequency, TF over GST control)"
same,binding signal,GABPA,"1.18 fold enrichment (6-mer frequency, TF over GST control)"
same,binding signal,ERG,"1.14 fold enrichment (6-mer frequency, TF over GST control)"
same,binding signal,ELF1,"1.13 fold enrichment (6-mer frequency, TF over GST control)"
same,binding signal,EHF,"1.16 fold enrichment (6-mer frequency, TF over GST control)"
same,binding signal,SPI1,"1.3 fold enrichment (6-mer frequency, TF over GST control)"
same,binding signal,SPIB,"1.1 fold enrichment (6-mer frequency, TF over GST control)"
same,binding signal,ELK3,"1.11 fold enrichment (6-mer frequency, TF over GST control)"
same,binding signal,FEV,"1.07 fold enrichment (6-mer frequency, TF over GST control)"
same,binding signal,ETV5,"1.19 fold enrichment (6-mer frequency, TF over GST control)"
same,binding signal,HSF1,"1.11 fold enrichment (6-mer frequency, TF over GST control)"
same,binding signal,SPIC,"1.13 fold enrichment (6-mer frequency, TF over GST control)"
same,binding signal,ELF4,"1.14 fold enrichment (6-mer frequency, TF over GST control)"
same,binding signal,ELK4,"1.02 fold enrichment (6-mer frequency, TF over GST control)"
same,binding signal,ETV2,"1.21 fold enrichment (6-mer frequency, TF over GST control)"
same,binding signal,ELF3,"1.13 fold enrichment (6-mer frequency, TF over GST control)"
same,binding signal,CRX,"1.03 fold enrichment (6-mer frequency, TF over GST control)"
same,binding signal,ETV1,"1.06 fold enrichment (6-mer frequency, TF over GST control)"
